Calls of active or inactive are those of the source.

Assay [1] has as its system Plasmodium falciparum Sir2 (PF13_0152, Sir2A). Kind of assay: Plasmodium falciparum Sir2A binding compounds – biochemical, small-molecule microarray, 635 nm fluorescence, primary screen (AID 1098).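 Further: score merges spot fluorescence intensity with its signal-to-noise ratio.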 The note with it: fluorescence 635 nm, higher = more signal.
Assay [2] can be described thus: probe aDKK1 binding to arrayed compounds – biochemical, biotinylated probe, 635/667 nm fluorescence, primary screen (AID 1099).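 Further: score merges 667nm spot fluorescence with signal to noise across triplicate slides.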 The note with it: small-molecule microarray, higher = more signal.
The nature of assay [3]: probe aCHRDL2 binding to arrayed compounds – biochemical, biotinylated probe, 635/667 nm fluorescence, primary screen (AID 1100). Particulars: small-molecule microarray, higher = more signal.
Assay [4] can be described thus: change in splice reporter luminescence, either direction, cell-based, HEK293, spliceosome inhibition project, primary screen (AID 1101).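 Further: HEK293 cells carrying a splicing-competent luciferase reporter gene; test concentration not given here.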 The note with it: HEK293 splicing luciferase reporter, 24 h, higher = more signal, called active from +8 up or from −8 down. (A reporter such as luciferase makes a cellular process visible.)
The target in assay [5] is Fibroblast growth factor 10 (Homo sapiens) (UniProt O15520). Kind of assay: compounds binding fibroblast growth factor 10 – biochemical, small-molecule microarray, 635 nm fluorescence, primary screen (AID 1102). The note with it: FGF10 binding, fluorescence 635 nm, higher = more signal.
Assay [6] relates to glycogen synthase kinase-3 (GSK3A per assay name; protocol says GSK3B). Kind of assay: compounds binding glycogen synthase kinase-3 – biochemical, small-molecule microarray, 635 nm fluorescence, GSK3A, primary screen (AID 1103). Further: the record names both GSK3A and GSK3B. Particulars: fluorescence 635 nm, higher = more signal.
In assay [7] the target is Epidermal growth factor receptor (Homo sapiens) (UniProt P00533). Kind of assay: compounds binding epidermal growth factor receptor – biochemical, small-molecule microarray, 635 nm fluorescence, primary screen (AID 1104).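 Further: score merges 667 nm emission intensity with spot signal to noise over triplicate slides.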 The note with it: EGFR binding, higher = more signal.
The target of assay [8] is Follistatin-related protein 3 (Homo sapiens) (UniProt O95633). Kind of assay: compounds binding follistatin-related protein 3 – biochemical, small-molecule microarray, 635 nm fluorescence, primary screen (AID 1105).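 Further: score merges emission near 667 nm and signal to noise per printed spot across three slides.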 Particulars: FSTL3 binding, higher = more signal.
Assay [9] concerns the target Dickkopf-related protein 1 (Homo sapiens) (UniProt O94907). Kind of assay: small molecules binding DKK1 protein – biochemical, small-molecule microarray, 635 nm fluorescence scan, primary screen (AID 1106).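 Further: score merges emission near 667 nm with signal to noise over three replicate slides.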 The note with it: higher = more signal.
The subject of assay [10] is Inhibin beta A chain (activin A). Kind of assay: small molecules binding activin A – biochemical, small-molecule microarray, 635 nm fluorescence scan, primary screen (AID 1107).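 Further: mouse activin A protein probed at 4.33 µg/mL on printed slides; score merges bound-protein fluorescence near 667 nm with spot signal-to-noise.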 The note with it: INHBA, higher = more signal.
Assay [11] deals with Human papillomavirus type 1a protein E7 (residues 44-93). Kind of assay: small molecules binding HPV E7 44-93 – biochemical, small-molecule microarray, residues 44-93, 635 nm fluorescence, primary screen (AID 1108).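 Further: E7 fragment applied at 1 µg/mL in TBST for 1 h at 4 C; score combines spot fluorescence with its signal to noise ratio.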 The note with it: fluorescence 635 nm, higher = more signal.
Assay [12] in a line: hepatitis C replication reporter changes, two-sided – Huh7 cells, luciferase reporter, HCV replication inhibitor project, primary screen (AID 1109).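 Further: huh7 hepatoma cells harbouring a luciferase neomycin HCV replicon reporter; luciferase luminescence as measure of HCV replicon replication; test concentration not given here.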 Particulars: Huh7 HCV replicon luciferase reporter, 48 h; higher = more signal.
Assay [13] deals with Left-right determination factor 2 (Homo sapiens) (UniProt O00292). Kind of assay: small molecules binding LEFTY2 protein – biochemical, small-molecule microarray, 635 nm fluorescence scan, primary screen (AID 1110). Particulars: higher = more signal.
The target of assay [14] is Calmodulin-1 (Homo sapiens) (UniProt P0DP23). Kind of assay: small molecules binding calmodulin-1 with EGTA – biochemical, small-molecule microarray, Cy5-labelled CALM1, profiling panel (AID 1111).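 Further: labelled calmodulin applied in Tris saline Tween buffer holding calcium plus EGTA and DTT.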 Particulars: Cy5-CALM1 binding fluorescence, higher = more signal.
Assay [15] shares this target. Kind of assay: small molecules binding Ca-loaded calmodulin-1 – biochemical, small-molecule microarray, Cy5-labelled CALM1, plus calcium, artefact control for SMM control-protein annotation, profiling panel (AID 1112).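 Further: score merges spot fluorescence with signal to noise from triplicate slides.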 Particulars: Cy5-CALM1 binding fluorescence, higher = more signal.
Assay [16] in a line: probe aWnt5a binding to arrayed compounds – biochemical, biotinylated probe, 635/667 nm fluorescence, primary screen (AID 1113).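 Further: score merges 667 nm fluorescence intensity with signal-to-noise per printed feature.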 Particulars: small-molecule microarray, higher = more signal.
Assay [17] is described as follows: probe aShh binding to arrayed compounds – biochemical, biotinylated probe, 635/667 nm fluorescence, primary screen (AID 1114).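 Further: probe is biotin-labelled aShh protein from a stem cell growth factor screen; measures binding of labelled protein to compounds printed on the slide; score merges feature fluorescence at 667 nm with signal-to-noise.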 The note with it: small-molecule microarray, higher = more signal.
Assay [18] is described as follows: probe aNog binding to arrayed compounds – biochemical, biotinylated probe, 635/667 nm fluorescence, primary screen (AID 1115).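 Further: probe is biotinylated aNog protein used at 0.15 µg/mL for 1 h at 4 C; z-score combines 667 nm fluorescence of each spot with its signal to noise.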 Particulars: small-molecule microarray, higher = more signal.
Assay [19] has as its target Torsin-1A-interacting protein 1 (Homo sapiens) (UniProt Q5JTV8). Kind of assay: compound microarray binding of lysate hLAP1 – cell lysate, small-molecule microarray, COS7 lysate, 635/667 nm fluorescence, primary screen (AID 1116). Particulars: 635 nm fluorescence, higher = more signal.
Assay [20] concerns the target Alpha-bungarotoxin (Bungarus multicinctus) (UniProt P60615). Kind of assay: compounds binding labelled alpha-BTX control protein – biochemical, small-molecule microarray, Alexa647 label, 635/667 nm fluorescence, artefact control for SMM control protein annotation, profiling panel (AID 1117). The note with it: alpha-BTX-A647 binding fluorescence, higher = more signal.

Torsin-1A-interacting protein 1 (Homo sapiens), sequence (Q5JTV8 whole entry, looked up): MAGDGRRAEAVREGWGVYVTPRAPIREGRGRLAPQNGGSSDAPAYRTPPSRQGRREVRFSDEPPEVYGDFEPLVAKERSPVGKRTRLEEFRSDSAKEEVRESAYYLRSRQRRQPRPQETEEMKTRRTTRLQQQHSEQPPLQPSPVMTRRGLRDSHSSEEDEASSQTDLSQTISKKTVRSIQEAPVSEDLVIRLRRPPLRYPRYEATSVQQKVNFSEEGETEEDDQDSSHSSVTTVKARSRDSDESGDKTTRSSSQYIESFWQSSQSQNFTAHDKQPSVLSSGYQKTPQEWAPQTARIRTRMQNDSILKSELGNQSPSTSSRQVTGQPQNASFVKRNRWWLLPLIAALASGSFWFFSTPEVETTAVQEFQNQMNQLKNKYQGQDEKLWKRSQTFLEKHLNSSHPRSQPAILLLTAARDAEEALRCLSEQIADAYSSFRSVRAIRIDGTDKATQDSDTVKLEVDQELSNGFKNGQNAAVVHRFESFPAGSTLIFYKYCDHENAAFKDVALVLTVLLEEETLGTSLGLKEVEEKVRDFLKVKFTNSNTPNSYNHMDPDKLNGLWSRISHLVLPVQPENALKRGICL
Follistatin-related protein 3 (Homo sapiens), sequence (O95633 whole entry, looked up): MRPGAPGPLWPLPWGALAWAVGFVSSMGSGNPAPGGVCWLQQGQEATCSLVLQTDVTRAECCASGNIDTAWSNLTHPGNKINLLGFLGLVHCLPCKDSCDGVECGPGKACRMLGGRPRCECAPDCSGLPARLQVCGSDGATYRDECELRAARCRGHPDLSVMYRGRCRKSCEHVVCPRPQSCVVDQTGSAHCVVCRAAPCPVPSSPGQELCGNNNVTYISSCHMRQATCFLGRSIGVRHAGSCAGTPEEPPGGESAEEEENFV
Dickkopf-related protein 1 (Homo sapiens), sequence (O94907 whole entry, looked up): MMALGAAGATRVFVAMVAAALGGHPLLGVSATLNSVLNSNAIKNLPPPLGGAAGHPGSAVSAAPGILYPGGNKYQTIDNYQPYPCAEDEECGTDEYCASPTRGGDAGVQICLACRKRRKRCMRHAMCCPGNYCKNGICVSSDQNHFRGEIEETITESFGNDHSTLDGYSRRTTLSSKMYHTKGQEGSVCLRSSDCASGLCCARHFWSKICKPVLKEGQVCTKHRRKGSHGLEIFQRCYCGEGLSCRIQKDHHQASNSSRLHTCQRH
Epidermal growth factor receptor (Homo sapiens), sequence (P00533 whole entry, looked up): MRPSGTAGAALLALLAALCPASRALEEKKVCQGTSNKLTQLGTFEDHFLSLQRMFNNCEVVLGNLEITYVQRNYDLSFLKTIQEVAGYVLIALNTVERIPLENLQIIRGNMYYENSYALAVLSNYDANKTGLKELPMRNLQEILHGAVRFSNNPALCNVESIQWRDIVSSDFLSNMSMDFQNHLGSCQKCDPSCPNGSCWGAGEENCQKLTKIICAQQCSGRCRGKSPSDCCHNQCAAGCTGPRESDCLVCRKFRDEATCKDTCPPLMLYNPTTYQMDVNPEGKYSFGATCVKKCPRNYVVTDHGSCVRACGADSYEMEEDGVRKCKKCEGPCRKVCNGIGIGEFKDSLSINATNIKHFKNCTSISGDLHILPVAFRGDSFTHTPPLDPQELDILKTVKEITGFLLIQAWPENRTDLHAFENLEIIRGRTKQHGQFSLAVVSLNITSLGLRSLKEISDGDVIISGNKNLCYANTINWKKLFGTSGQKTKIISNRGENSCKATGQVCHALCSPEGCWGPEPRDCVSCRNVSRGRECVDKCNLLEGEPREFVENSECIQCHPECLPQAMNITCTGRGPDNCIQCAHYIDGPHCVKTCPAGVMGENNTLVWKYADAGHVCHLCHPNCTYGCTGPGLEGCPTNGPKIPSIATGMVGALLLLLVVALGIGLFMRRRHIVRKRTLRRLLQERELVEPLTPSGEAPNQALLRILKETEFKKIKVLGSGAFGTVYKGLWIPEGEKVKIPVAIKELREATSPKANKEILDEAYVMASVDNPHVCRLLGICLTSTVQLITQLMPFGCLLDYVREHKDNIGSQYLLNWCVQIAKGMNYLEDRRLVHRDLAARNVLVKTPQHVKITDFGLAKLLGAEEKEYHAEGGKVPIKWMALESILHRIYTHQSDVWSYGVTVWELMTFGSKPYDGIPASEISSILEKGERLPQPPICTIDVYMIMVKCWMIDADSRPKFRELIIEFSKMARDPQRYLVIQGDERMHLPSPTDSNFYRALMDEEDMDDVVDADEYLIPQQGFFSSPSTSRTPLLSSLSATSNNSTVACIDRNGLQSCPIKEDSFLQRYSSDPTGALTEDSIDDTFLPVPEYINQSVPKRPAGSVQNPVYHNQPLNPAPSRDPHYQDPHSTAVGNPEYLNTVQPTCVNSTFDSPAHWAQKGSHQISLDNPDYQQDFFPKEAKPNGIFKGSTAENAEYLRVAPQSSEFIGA
Left-right determination factor 2 (Homo sapiens), sequence (O00292 whole entry, looked up): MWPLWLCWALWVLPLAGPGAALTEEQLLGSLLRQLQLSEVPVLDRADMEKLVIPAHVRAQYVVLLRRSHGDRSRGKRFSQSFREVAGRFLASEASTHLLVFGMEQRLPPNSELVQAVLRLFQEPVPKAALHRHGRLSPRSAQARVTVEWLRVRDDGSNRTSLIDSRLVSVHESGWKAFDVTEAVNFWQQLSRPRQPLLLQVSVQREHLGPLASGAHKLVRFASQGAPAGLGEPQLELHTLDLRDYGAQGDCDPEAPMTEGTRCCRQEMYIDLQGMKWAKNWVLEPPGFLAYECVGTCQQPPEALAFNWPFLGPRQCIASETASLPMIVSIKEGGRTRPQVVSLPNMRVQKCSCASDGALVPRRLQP
Alpha-bungarotoxin (Bungarus multicinctus), sequence (P60615 whole entry, looked up): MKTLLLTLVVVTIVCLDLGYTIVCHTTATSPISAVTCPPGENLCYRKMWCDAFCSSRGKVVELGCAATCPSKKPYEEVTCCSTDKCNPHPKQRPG
Fibroblast growth factor 10 (Homo sapiens), sequence (O15520 whole entry, looked up): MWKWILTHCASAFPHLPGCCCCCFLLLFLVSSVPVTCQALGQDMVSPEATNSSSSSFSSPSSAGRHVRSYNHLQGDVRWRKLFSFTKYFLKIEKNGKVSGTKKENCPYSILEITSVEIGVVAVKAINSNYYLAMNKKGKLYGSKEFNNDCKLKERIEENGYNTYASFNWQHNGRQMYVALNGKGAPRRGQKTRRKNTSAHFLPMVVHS

Regarding `CN1C=C(C(=O)OCCS(C)(=O)=O)C(C(=O)OCCS(C)(=O)=O)=CC(c2ccc(CO)cc2)=CC1C1CC1` (stereo not given), the composite z-score in [1] was 0.666; in [2], -0.0901; in assay [3] it was 0.166; in assay [5] it was 0.16; in assay [6], -0.0888; in assay [7], 0.353. The composite z-score in assay [8] is -0.0857; in assay [9] it was 0.0847; in assay [10], 0.99; in assay [11], -0.0095; in assay [13], 0.328; in assay [14], 0.405. Moreover, the composite z-score was -0.306 in assay [15]; -0.105 in [16]; -0.0681 in [17]; 0.366 in [18]; 1.83 in assay [19]; 0.274 in assay [20]. Moreover, the results for the z-score in assay [4] and in assay [12] were 0.456 (inactive) and -0.595, respectively.

Turning to `O=C(NCCN1CCOCC1)[C@@H]1c2ccccc2C(=O)N(C2CCCCC2)[C@H]1c1ccc(CO)cc1`, the composite z-score in assay [1] is 1.06; in [2], 0.484; in assay [3], 0.92; in assay [5] it was -0.534; in assay [6] it was -0.362; in assay [7] it was -1.03. Further, the composite z-score in assay [8] is -0.942; in [9] it was -0.809; in assay [10], 0.891; in assay [11], 1.44; in assay [13], -0.0308; in assay [14] it was 0.0999. For the same molecule, the composite z-score in assay [15] was -0.336; in [16] it was -0.101; in assay [17], -0.138; in assay [18] it was 0.76; in assay [19], 0.0614; in assay [20] it was -0.0569. For the same molecule, the z-score in assay [4] was 0.261 (inactive); in assay [12], -1.49.

Consider `C=CCOC(=O)[C@H]1[C@@H]2C(=O)O[C@@H](c3ccccc3)[C@@H](c3ccccc3)N2[C@@H](c2ccc(OCCOC(=O)[C@H]3C[C@H]4C(=O)N[C@@H](CCCCN(C)C)C(=O)N4[C@H]3c3ccc(O)cc3)cc2)[C@]12C(=O)Nc1ccc(I)cc12`, for which the composite z-score in assay [1] turned out to be 1.72; in assay [2], 0.193; in assay [3], 0.289; in assay [5], 1.31; in assay [6] it was 1.32; in [7], 0.741. Moreover, the composite z-score in assay [8] worked out at 1.41; in assay [9] it was 0.849; in [10], 1.29; in [11], 1.4; in [13], 1.21; in assay [14] it was 0.536. Besides, the composite z-score was -0.62 in [15]; 0.114 in [16]; 0.275 in assay [17]; 1.14 in [18]; 1.64 in assay [19]; 0.864 in assay [20]. In addition, the z-score was 0.426 (inactive) in assay [4] and -0.151 in assay [12].

Take `COCCOC(=O)N1C(=O)[C@@]2(c3cc(C#CCC(C(=O)OC)C(=O)OC)ccc31)[C@H](C(=O)N1CCN(c3ncccn3)CC1)[C@H]1C(=O)O[C@H](c3ccccc3)[C@H](c3ccccc3)N1[C@@H]2c1ccccc1OCCO`: the composite z-score is 0.664 in [1]; -0.0805 in [2]; -0.408 in assay [3]; 1.33 in [5]; 1.3 in assay [6]; 0.926 in assay [7]. Also, the composite z-score in assay [8] is 1.38; in [9] it was 0.962; in assay [10] it was 0.286; in assay [11] it was 1.38; in assay [13], 1.16; in assay [14], 0.875. Further, the composite z-score is -0.487 in assay [15]; -0.0403 in assay [16]; -0.17 in assay [17]; -0.141 in [18]; 0.351 in [19]; 1.29 in assay [20]. The z-score in assay [4] was 0.476 (inactive); in [12], -1.94.

Turning to `CC1CC/C=C\[C@H]2OC34C=CCN(C(C)(C)C)C(=O)[C@H]3N(CCO)C(=O)[C@@H]4C2C(=O)O1` (stereo not given in full), the composite z-score in assay [1] was -0.103; in [2], -0.404; in assay [3] it was 0.51; in assay [5], -0.98; in [6], -0.496; in assay [7] it was -1.33. In addition, the composite z-score is -0.755 in assay [8]; -0.739 in assay [9]; -0.0663 in assay [10]; -0.432 in [11]; -1.66 in assay [13]; -1.34 in assay [14]. Further, the composite z-score was -0.746 in assay [15]; -0.224 in [16]; -0.372 in [17]; 0.489 in [18]; -1.25 in assay [19]; -0.153 in [20]. Besides, the z-score in [4] is 0.851 (inactive); in assay [12], -0.106.

The record behind these values is PubChem BioAssay.
